# From PubChem BioAssay (Tox21)
# Unmarked numbers belong to inactive results. Inconclusive results are not listed. Entries that show only a call come without a potency. Activity calls are given as the source filed them. Unless noted, the call rests on the fitted dose curve; in most records, active means well fitted curve in the direction sought with a large enough effect in the repeat runs; inconclusive means weak or mixed curves; inactive means no such curve, though single readings can be large; an effect the other way counts as inactive or inconclusive.
# How the values were obtained:
# [1] = A CellTox Green Cytotoxicity Assay to monitor cytotoxicity in HepG2 cells - 8 hour (AID 1224890); further: nearly all actives have a fitted effect of over 45% in size
# Procedure, shortened: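 Measurements at 0, 8, 16, 24, 32 and 40 h of treatment captured CellTox Green fluorescence in HepG2 cells that had been co-plated with reagent and preincubated 5 h at 37 C/5% CO2.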
# [2] = qHTS assay to identify small molecule antagonists of the estrogen receptor alpha (ER-alpha) signaling pathway using the BG1 cell line in the presence of 0.1 nM 17-beta-estradiol - cell viability counter screen (AID 1259241); further: nearly all actives have a fitted effect of over 40% in size
# Procedure, shortened: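 VM7Luc4E2 cells (endogenous ER-alpha, 4×ERE-luciferase), hormone-starved 5 days in charcoal-stripped FBS, were treated with compounds plus 0.1 nM 17beta-estradiol for 22 hr at 37C; viability read in same wells as CellTiter-Fluor live-cell protease fluorescence.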
# [3] = qHTS assay to identify small molecule antagonists of the androgen receptor (AR) signaling pathway using the MDA cell line in the presence of 0.5 nM R1881 - cell viability counter screen (AID 1259242); further: nearly all actives have a fitted effect of over 45% in size
# Procedure, shortened: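 Concentration-response screen of compounds for toxicity in MDA-kb2 reporter cells: 16 hr at 37C with 0.5 nM R1881, endpoint live-cell protease fluorescence measured in the reporter wells.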
# [4] = biological target: Estrogen receptor (Homo sapiens) (UniProt P03372); assay: qHTS assay to identify small molecule antagonists of the estrogen receptor alpha (ER-alpha) signaling pathway using the BG1 cell line in the presence of 0.1 nM 17-beta-estradiol (AID 1259244); further: nearly all actives have a fitted effect of over 50% in size
# Chain of Estrogen receptor (Homo sapiens) (P03372 whole entry, looked up): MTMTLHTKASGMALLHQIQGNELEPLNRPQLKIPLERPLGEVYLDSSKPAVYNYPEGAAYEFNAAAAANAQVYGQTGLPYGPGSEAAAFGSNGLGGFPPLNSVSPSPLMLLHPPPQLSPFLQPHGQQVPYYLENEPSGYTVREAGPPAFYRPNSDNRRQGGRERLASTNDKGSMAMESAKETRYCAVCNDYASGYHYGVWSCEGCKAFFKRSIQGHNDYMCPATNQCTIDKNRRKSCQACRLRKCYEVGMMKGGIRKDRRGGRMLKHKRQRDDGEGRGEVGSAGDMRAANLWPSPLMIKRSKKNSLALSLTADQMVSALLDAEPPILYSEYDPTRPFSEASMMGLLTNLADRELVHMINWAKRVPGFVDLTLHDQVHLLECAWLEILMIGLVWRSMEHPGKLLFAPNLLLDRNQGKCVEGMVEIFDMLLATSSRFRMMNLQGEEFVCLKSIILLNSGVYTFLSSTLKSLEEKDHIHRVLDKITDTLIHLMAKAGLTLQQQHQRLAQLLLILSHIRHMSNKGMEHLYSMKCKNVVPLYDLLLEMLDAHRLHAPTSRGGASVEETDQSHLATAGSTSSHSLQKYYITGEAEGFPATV
# Procedure, shortened: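 Compounds were tested against 0.1 nM (final) 17beta-estradiol in VM7Luc4E2 cells, which express full-length ER-alpha and an ERE-luciferase reporter; luminescence was recorded following 22 h exposure.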
# [5] = qHTS assay to identify small molecule HDAC inhibitors (AID 1259364); further: potency means the concentration at half of the fitted maximal effect;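 further: wild-type HCT-116 cells with endogenous class I/II HDAC activity; nearly all actives have a fitted effect of over 45% in size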; on activity change, negative = inhibition: top concentration of the series differs between compounds
# Procedure, shortened: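 Screening used wild-type human colon HCT-116 cells incubated overnight, dosed with compounds for 2 hours, and assayed with a homogeneous luminogenic HDAC I/II reagent for 30 minutes at room temperature.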
# [6] = qHTS assay to identify small molecule HDAC inhibitors - cell viability counter screen (AID 1259365); further: series mostly up to about 92 µM; nearly all actives have a fitted effect of over 50% in size
# Procedure, shortened: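 Wild-type HCT-116 cells were seeded at 1,500 per well, incubated overnight at 37 C, then exposed to compounds in DMSO for 2hr. Viability was read by CellTiter-Glo luminescence after 30min at room temperature.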
# [7] = qHTS assay to identify small molecule agonists of the sonic hedgehog signaling (Shh) pathway - cell viability counter screen (AID 1259366); further: nearly all actives have a fitted effect of over 50% in size
# Procedure, shortened: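 NIH/3T3-derived 3T3 Gli1-Luc cells (stable Gli1-responsive firefly luciferase reporter) were seeded, rested 4 hr at 37 C/5% CO2, then exposed to compounds in DMSO for 24 hr; viability was read by CellTiter-Fluor fluorescence in the same wells.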
# [8] = qHTS assay to identify small molecule antagonists of the sonic hedgehog signaling (Shh) pathway - cell viability counter screen (AID 1259367); further: nearly all actives have a fitted effect of over 55% in size
# Procedure, shortened: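 Conditioned medium drove Shh signaling in 3T3 Gli1-Luc cells exposed to compounds at 37C and 5% CO2. Viability was determined from CellTiter-Fluor fluorescence, with reagent incubated 1 hr after 23 hr of treatment.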
# [9] = qHTS assay to identify small molecule agonists of the sonic hedgehog signaling (Shh) pathway (AID 1259368; calls by dose curve; further: series mostly up to about 92 µM; nearly all actives have a fitted effect of over 15% in size)
# Procedure, shortened: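 Hedgehog pathway agonism scored by increased firefly luciferase luminescence in 3T3Gli1-Luc cells treated 24 hr at 37 C; detection used a 30 min room-temperature reagent incubation.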
# [10] = qHTS assay to identify small molecule antagonists of the sonic hedgehog signaling (Shh) pathway (AID 1259369; calls by dose curve; further: nearly all actives have a fitted effect of over 45% in size)
# Procedure, shortened: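 NIH/3T3 stable Gli1-Luc clone, 2,000 cells/well, 4hr settle; cpd + conditioned medium 24hr; Luc reagent 30min RT; luminescence.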
# [11] = biological target: Estrogen receptor beta (Homo sapiens) (UniProt Q92731); assay: qHTS assay to identify small molecule agonists of the estrogen receptor beta (ER-beta) signaling pathway (AID 1259377; active means well fitted activation curve with a large enough effect in the signal ratio in the repeat runs, not every such curve was filed as active; the % refers to the signal ratio)
# Chain of Estrogen receptor beta (Homo sapiens) (Q92731 whole entry, looked up): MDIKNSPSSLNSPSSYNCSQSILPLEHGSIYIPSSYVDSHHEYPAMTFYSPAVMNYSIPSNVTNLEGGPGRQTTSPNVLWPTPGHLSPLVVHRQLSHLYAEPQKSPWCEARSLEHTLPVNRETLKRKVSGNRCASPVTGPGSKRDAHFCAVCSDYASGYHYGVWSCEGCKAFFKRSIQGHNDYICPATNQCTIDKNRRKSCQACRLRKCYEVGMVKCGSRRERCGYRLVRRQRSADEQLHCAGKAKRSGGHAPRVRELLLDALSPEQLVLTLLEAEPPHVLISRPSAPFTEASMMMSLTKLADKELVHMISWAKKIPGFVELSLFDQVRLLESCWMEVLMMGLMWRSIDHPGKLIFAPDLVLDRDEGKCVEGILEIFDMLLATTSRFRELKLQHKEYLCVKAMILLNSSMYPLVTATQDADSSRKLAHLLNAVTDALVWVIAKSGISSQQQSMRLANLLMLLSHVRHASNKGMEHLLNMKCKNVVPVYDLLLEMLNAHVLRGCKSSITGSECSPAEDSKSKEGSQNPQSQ
# Procedure, shortened: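 ER-beta-UAS-bla HEK293T (GripTite) cells carrying a UAS-driven beta-lactamase reporter, in medium with 2% charcoal-stripped FBS, were exposed to compounds for 16 hr at 37C; LiveBLAzer B/G FRET substrate was then added and fluorescence read after 2 hours at room temperature.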
# [12] = biological target: Estrogen receptor beta (Homo sapiens) (UniProt Q92731); assay: qHTS assay to identify small molecule antagonists of the estrogen receptor beta (ER-beta) signaling pathway (AID 1259378; active means well fitted inhibition curve with a large enough effect in the signal ratio in the repeat runs, not every such curve was filed as active; the % refers to the signal ratio)
# Procedure, shortened: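 ER-beta-UAS-bla HEK293T (GripTite) cells in 2% charcoal-stripped FBS medium were preincubated 6 hr at 37C, dosed with compound, then stimulated with 1 nM E2 (final) for 16 hr; beta-lactamase reporter read by B/G FRET fluorescence after 2 hr substrate loading.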
# [13] = qHTS assay to identify small molecule agonists of the androgen receptor (AR) signaling pathway in the presence of an antagonist - cell viability counter screen (AID 1259379);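 further: MDA-kb2 human breast cancer cells carrying an MMTV luciferase reporter; series mostly up to about 92 µM; nearly all actives have a fitted effect of over 25% in size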
# Procedure, shortened: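 MDA-kb2 viability measured by CellTiter-Fluor fluorescence in the same wells as the luciferase signal; nilutamide 3.0uM final; 15-point compound titration; 16 hr at 37C.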
# [14] = qHTS assay to identify small molecule antagonists of the estrogen receptor beta (ER-beta) signaling pathway - cell viability counter screen (AID 1259382); further: series mostly up to about 92 µM; nearly all actives have a fitted effect of over 55% in size
# Procedure, shortened: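 Readout: luminescence, CellTiter-Glo, same wells as bla assay. System: ER-beta-UAS-bla GripTite HEK293T, 2% charcoal-stripped FBS. Exposure: compounds plus 1nM 17-beta-estradiol, 16 hr, 37C.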
# [15] = biological target: Estrogen receptor (Homo sapiens) (UniProt P03372); assay: qHTS assay to identify small molecule agonists of the estrogen receptor alpha (ER-alpha) signaling pathway in the presence of an antagonist (AID 1259383; calls by dose curve; further: top concentration of the series differs between compounds; nearly all actives have a fitted effect of over 15% in size)
# Procedure, shortened: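 Quantitative HTS confirmation: compounds titrated at 15 concentrations onto estrogen-deprived VM7Luc4E2 cells carrying a four-ERE luciferase construct, with ICI-182,780 present at 10.0nM final. Signal is luminescence after 22hr exposure.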
# [16] = qHTS assay to identify small molecule agonists or antagonists of the thyroid stimulating hormone receptor (TSHR) signaling pathway - wild type cell line counter screen (AID 1259384; calls by dose curve)
# Procedure, shortened: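 Wild-type HEK293 cells were plated 18 h at 37 C/5% CO2, pin-dosed with compound plus Ro20-1724 medium, held 30 min at room temperature, then given cAMP-d2 and anti-cAMP-cryptate; fluorescence was read after 1 h. Fifteen concentrations, triplicate.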
# [17] = qHTS assay to identify small molecule agonists of the estrogen receptor beta (ER-beta) signaling pathway - cell viability counter screen (AID 1259380); further: nearly all actives have a fitted effect of over 30% in size
# Procedure, shortened: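 Measured: luminescence from CellTiter-Glo after 30 min at room temperature, added to wells already read for the LiveBLAzer FRET reporter (2 hr substrate); ER-beta-UAS-bla HEK293T cells had 16 hr compound treatment at 37C, 5% CO2.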
# [18] = qHTS assay to identify small molecule phospholipidosis (PLD) inducers (AID 1259344; active means well fitted curve in the direction sought with a large enough effect; an effect the other way counts as inactive or inconclusive)
# Procedure, shortened: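 After 4 h attachment on collagen I, HepG2 cells were dosed with compound alongside LipidTOX Red, kept 24 h at 37 C, fixed, and imaged for lamellar phospholipid pits.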
compound,measurement,setting,value
O=C(/N=N/C(=O)OCc1ccccc1)OCc1ccccc1,outcome,[1],inactive
same,Potency,[2],inactive
same,outcome,[3],inactive
same,Potency,[4],inactive
same,Potency,[5],inactive
same,outcome,[6],inactive
same,Potency,[7],inactive
same,Potency,[8],inactive
same,outcome,[9],inactive
same,Potency,[10],inactive
same,Potency,[11],inactive
same,outcome,[12],inactive
same,Potency,[13],inactive
same,outcome,[14],inactive
same,outcome,[15],inactive
same,outcome,[16],inactive
CCCCCCOC(=O)CC,outcome,[1],inactive
same,Potency,[2],inactive
same,outcome,[3],inactive
same,Potency,[4],inactive
same,Potency,[5],inactive
same,outcome,[6],inactive
same,Potency,[8],inactive
same,outcome,[9],inactive
same,Potency,[10],inactive
same,Potency,[11],inactive
same,outcome,[12],inactive
same,Potency,[13],inactive
same,Potency,[17],inactive
same,outcome,[14],inactive
same,outcome,[15],inactive
CC(=O)N[C@@H](CCC(=O)O)C(=O)O,outcome,[1],inactive
same,Potency,[2],inactive
same,outcome,[3],inactive
same,outcome,[18],inactive
same,Potency,[5],inactive
same,outcome,[6],inactive
same,Potency,[7],inactive
same,Potency,[8],inactive
same,outcome,[9],inactive
same,Potency,[10],inactive
same,Potency,[11],inactive
same,outcome,[12],inactive
same,Potency,[13],inactive
same,Potency,[17],inactive
same,outcome,[14],inactive
same,outcome,[16],inactive
Nc1nnc(-c2cccc(Cl)c2Cl)c(N)n1,outcome,[1],inactive
same,Potency,[2],inactive
same,outcome,[3],inactive
same,outcome,[18],inactive
same,Potency,[5],inactive
same,outcome,[6],inactive
same,Potency,[7],inactive
same,Potency,[8],inactive
same,outcome,[9],inactive
same,Potency,[10],inactive
same,Potency,[11],inactive
same,outcome,[12],inactive
same,Potency,[13],inactive
same,Potency,[17],inactive
same,outcome,[16],inactive
CCCCCCCC/C=C\CCCCCCCC(=O)OCCCC,cytotoxicity increase,[1],-0.525% [at 15.8 µM]
same,"activity change, negative = cytotoxicity",[2],-3.36% [at 19 µM]
same,"viability change, negative = cytotoxic",[3],-4.19% [at 19 µM]
same,"activity change, negative = inhibition",[4],-2.58% [at 19 µM]
same,"activity change, negative = inhibition",[5],2.78% [at 19 µM]
same,"activity change, negative = cytotoxicity",[6],-0.686% [at 19 µM]
same,"viability change, negative = cytotoxic",[7],-5.96% [at 19 µM]
same,activity change,[9],-0.497% [at 18.9 µM]
same,"activity change, negative = inhibition",[10],17.1% [at 19 µM]
same,activation,[11],-0.0077% [at 19 µM]
same,"activity, negative = inhibition",[12],0.587% [at 19 µM]
same,"activity change, negative = cytotoxicity",[13],0.614% [at 19 µM]
same,"activity change, negative = cytotoxicity",[14],-4.71% [at 19 µM]
same,activation,[15],0.165% [at 19 µM]
same,cAMP activity change,[16],-3.23% [at 18.9 µM]
CC(C)CC(=O)O,outcome,[1],inactive
same,Potency,[2],inactive
same,outcome,[3],inactive
same,Potency,[4],inactive
same,Potency,[5],inactive
same,outcome,[6],inactive
same,Potency,[7],inactive
same,Potency,[8],inactive
same,outcome,[9],inactive
same,Potency,[10],inactive
same,Potency,[11],inactive
same,outcome,[12],inactive
same,Potency,[13],inactive
same,Potency,[17],inactive
same,outcome,[14],inactive
same,outcome,[15],inactive
same,outcome,[16],inactive
CC(C)CCCC(C)(C)O,outcome,[1],inactive
same,Potency,[2],inactive
same,outcome,[3],inactive
same,Potency,[4],inactive
same,Potency,[5],inactive
same,outcome,[6],inactive
same,Potency,[7],inactive
same,outcome,[9],inactive
same,Potency,[10],inactive
same,Potency,[11],inactive
same,outcome,[12],inactive
same,Potency,[13],inactive
same,Potency,[17],inactive
same,outcome,[14],inactive
same,outcome,[15],inactive
same,outcome,[16],inactive
CC(C)C(=O)OCCc1ccccc1,outcome,[1],inactive
same,Potency,[2],inactive
same,outcome,[3],inactive
same,Potency,[4],inactive
same,Potency,[5],inactive
same,outcome,[6],inactive
same,Potency,[7],inactive
same,Potency,[8],inactive
same,outcome,[9],inactive
same,Potency,[10],inactive
same,Potency,[13],inactive
same,Potency,[17],inactive
same,outcome,[14],inactive
same,outcome,[15],inactive
same,outcome,[16],inactive
CC1=CCC(C(C)C)=CC1,outcome,[1],inactive
same,Potency,[2],inactive
same,outcome,[3],inactive
same,Potency,[4],inactive
same,Potency,[5],inactive
same,outcome,[6],inactive
same,Potency,[7],inactive
same,Potency,[8],inactive
same,outcome,[9],inactive
same,Potency,[10],inactive
same,Potency,[13],inactive
same,Potency,[17],inactive
same,outcome,[15],inactive
Cc1ccc2c(c1)OCC(=O)CO2,outcome,[1],inactive
same,Potency,[2],inactive
same,outcome,[3],inactive
same,Potency,[4],inactive
same,Potency,[5],inactive
same,outcome,[6],inactive
same,Potency,[7],inactive
same,Potency,[8],inactive
same,outcome,[9],inactive
same,Potency,[10],inactive
same,Potency,[11],inactive
same,outcome,[12],inactive
same,Potency,[13],inactive
same,Potency,[17],inactive
same,outcome,[15],inactive
same,outcome,[16],inactive
O=C1c2ccccc2C(=O)c2cc(S(=O)(=O)O)ccc21,outcome,[1],inactive
same,Potency,[2],inactive
same,outcome,[3],inactive
same,Potency,[4],inactive
same,Potency,[5],2440 nM (active)
same,outcome,[6],inactive
same,Potency,[7],inactive
same,Potency,[8],inactive
same,outcome,[9],inactive
same,Potency,[10],inactive
same,Potency,[13],inactive
same,Potency,[17],inactive
same,outcome,[15],inactive
same,outcome,[16],inactive
O=S(=O)(O)c1ccc2cc(O)c(S(=O)(=O)O)cc2c1,outcome,[1],inactive
same,Potency,[2],inactive
same,outcome,[3],inactive
same,Potency,[4],inactive
same,Potency,[5],inactive
same,outcome,[6],inactive
same,Potency,[7],inactive
same,outcome,[9],inactive
same,Potency,[10],inactive
same,Potency,[11],inactive
same,outcome,[12],inactive
same,Potency,[13],inactive
same,Potency,[17],inactive
same,outcome,[14],inactive
same,outcome,[15],inactive
same,outcome,[16],inactive
CCCC(=O)C(C)=O,outcome,[1],inactive
same,Potency,[2],inactive
same,outcome,[3],inactive
same,Potency,[4],inactive
same,Potency,[5],inactive
same,outcome,[6],inactive
same,Potency,[7],inactive
same,outcome,[9],inactive
same,Potency,[10],inactive
same,Potency,[11],inactive
same,outcome,[12],inactive
same,Potency,[13],inactive
same,Potency,[17],inactive
same,outcome,[14],inactive
same,outcome,[15],inactive
same,outcome,[16],inactive
Cc1ccc(C=O)cc1C,outcome,[1],inactive
same,Potency,[2],inactive
same,outcome,[3],inactive
same,Potency,[4],inactive
same,Potency,[5],inactive
same,outcome,[6],inactive
same,Potency,[7],inactive
same,Potency,[8],inactive
same,outcome,[9],inactive
same,Potency,[10],inactive
same,Potency,[11],inactive
same,outcome,[12],inactive
same,Potency,[13],inactive
same,Potency,[17],inactive
same,outcome,[14],inactive
same,outcome,[15],inactive
same,outcome,[16],inactive
